Article PMC7010328

Tests used:
[1] = target: Nucleosome assembly protein 1-like 1 (UniProt P55209); experiment: cross-link between two proteins; cross-linking mass spectrometry
[2] = target: Small ribosomal subunit protein uS11 (UniProt P62263); experiment: as above

Chain of UniProt P55209 (P55209 whole entry): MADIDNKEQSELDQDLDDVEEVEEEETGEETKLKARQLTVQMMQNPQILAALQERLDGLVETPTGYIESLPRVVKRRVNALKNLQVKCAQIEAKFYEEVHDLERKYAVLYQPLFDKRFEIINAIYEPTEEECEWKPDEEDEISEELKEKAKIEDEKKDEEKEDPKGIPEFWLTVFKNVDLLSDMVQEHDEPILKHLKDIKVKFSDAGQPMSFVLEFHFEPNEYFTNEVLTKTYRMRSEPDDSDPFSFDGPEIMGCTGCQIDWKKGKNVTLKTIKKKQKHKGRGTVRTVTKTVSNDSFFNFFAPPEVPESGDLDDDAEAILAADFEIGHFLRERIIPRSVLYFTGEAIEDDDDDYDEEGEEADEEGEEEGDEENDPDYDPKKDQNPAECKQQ

## 60 kDa heat shock protein, mitochondrial, P10809
[1]
  listed as a hit: yes
[2]
  listed as a hit: yes
